This is an account of results in PubChem BioAssay AID624256 (NMMLSC, 2012).

“And” between values parts separate entries of the source, which are not always exact repeats. Equal values may be shown once. In all, about 360,000 compounds went through this assay and about 3,700 (1%) were called active. Another 2% or so got no clear call; they are omitted.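 How the source made its calls: active means normalized GFP-positive differentiation at or above the plate's own cutoff, the solvent-only control mean plus 3 SD; inconclusive means no clear call, values can overlap the other calls; inactive means the rest.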 The entries come from a sample that favours actives as a whole.

The experiment is described as follows: HoxA9-arrested leukemia cell differentiation promoters – flow cytometry, MLPCN library, primary screen (AID 624256).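 On GFP+ MAC1+ double positive: cells exposed to compound for four days before flow analysis.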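 On normalized GFP-positive differentiation: cells exposed to compound for four days before flow analysis; 0% = DMSO wells and 100% = fulvestrant positive control at 5 µM.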 To be noted: ER-HoxA9 myeloid progenitors, lysozyme-GFP differentiation, at 10 µM; GFP+ MAC1+ double positive: measured here: differentiation confirmed by MAC1 staining, stronger effect = higher value; normalized GFP-positive differentiation: stronger effect = higher value. (In general: Flow cytometry measures light scatter and fluorescence of single cells or particles in a stream.)
`COC(=O)Cc1ccc(OC2(C)CCN(Cc3ccc4c(c3)OCCO4)C2)cc1` (configuration not stated): the GFP+ MAC1+ double positive was found to be 2.5% and the outcome was inactive.
For `Cc1ccc(NS(=O)(=O)c2cc3c(cc2Br)NC(=O)CO3)cc1C`, the GFP+ MAC1+ double positive is 2.1% and the compound was classed as inactive.
For `CCN1C(=O)[C@@H]2[C@@H]3CN(S(=O)(=O)c4ccccc4C)[C@@H](c4ccc(Cl)cc4)[C@@H]3C(=O)C[C@@H]2C1=O`, the GFP+ MAC1+ double positive is 0.5% and the compound was classed as inactive.
For `c1ccc2cc3c(NCCN4CCOCC4)ccnc3cc2c1`, the GFP+ MAC1+ double positive is 8.7% and the normalized GFP-positive differentiation is 189% (active).
Regarding `CSCCC(NS(=O)(=O)c1ccccc1F)C(=O)N1CC=C(c2ccccc2)CC1` (configuration not stated), the GFP+ MAC1+ double positive came out at 1.3% and the normalized GFP-positive differentiation was 63.9% (active).
`O=C(Nc1ccccc1C(=O)N1CCCCCC1)c1ccccc1Cl`: the GFP+ MAC1+ double positive amounted to 0.1% and the call was inactive.
Take `CCCCNC(=O)c1nc(C2CCN(S(=O)(=O)c3ccc(F)c(F)c3)CC2)oc1-c1cccc(C(F)(F)F)c1`: the GFP+ MAC1+ double positive was determined as 0.6% and the outcome was inactive.
With `CCCCCc1c(-c2cccc(Br)c2)ncn1CCc1ccccc1OC`, the GFP+ MAC1+ double positive was 1% and the outcome was inactive.
On to `Cc1ccc(Cl)c(OCC(=O)N2CCc3ccccc3C2)c1`, for which the GFP+ MAC1+ double positive is 0.3% and the result was inactive.
In the case of `CCCCCCCCN1C(=O)[C@H](CC(=O)NCc2cccc3ccccc23)C[C@@]2(C(=O)OC)CCCCC=C12`, the GFP+ MAC1+ double positive turned out to be 1.4% and the result was inactive.
For `c1ccc2c(CCN3CCNC[C@H]3Cc3cccc4ccccc34)cccc2c1`, the GFP+ MAC1+ double positive was found to be 6% and the compound was called inactive.
As to `Cc1cccc(OCC(=O)Nc2ccccc2F)c1`, the GFP+ MAC1+ double positive amounted to 0.3% and the compound was classed as inactive.
As for `Cc1cc(O)ccc1-c1cc(C(=O)NCc2cc(C(F)(F)F)cc(C(F)(F)F)c2)[nH]n1`, the GFP+ MAC1+ double positive was found to be 0.4% and the call was inactive.
As to `Cn1c(=O)c2cc(NC(=O)NCCc3cccs3)ccc2n1Cc1cccc(C(F)(F)F)c1`, the GFP+ MAC1+ double positive was 1.6% and the compound was classed as inactive.
For the compound `Oc1ccc2ccc3cccc[n+]3c2c1`, the GFP+ MAC1+ double positive came to 0.9% and the normalized GFP-positive differentiation was 10.9% (active).
On to `CCC(C)CN1C(=O)CSCC1(C)C(=O)NCc1ccccc1` (configuration not stated), for which the GFP+ MAC1+ double positive turned out to be 1.5% and the call was inactive.
For `Cc1ccc(C(=O)Nc2ncccc2C)cc1S(=O)(=O)N1CCOCC1`, in that order: 0.8% and “inactive”.
Consider `CNC(=S)NNC(=O)c1sccc1OCc1ccccc1`, for which the GFP+ MAC1+ double positive was determined as 2.8% and the normalized GFP-positive differentiation was 6.37% (active).
Take `CCOC(=O)CNC(=O)c1nn(-c2cccc(OC)c2)c(=O)c2ccccc12`: the GFP+ MAC1+ double positive amounted to 0.7% and the result was inactive.
Consider `COc1cc(N2CCCC2)c(OC)cc1/C=C(/C#N)c1cccc(Br)c1`, for which the GFP+ MAC1+ double positive was 15% and the normalized GFP-positive differentiation is 258% (active).
In the case of `COc1ccccc1N(CC(=O)Nc1ccccc1C(=O)N1CCCC1)S(C)(=O)=O`, the GFP+ MAC1+ double positive is 0.3% and the compound was called inactive.
On to `c1ccc(Cc2c(-c3ccco3)nc3c4ccccc4ccn23)cc1`, for which the GFP+ MAC1+ double positive stood at 1.5% and the compound was classed as inactive.
`CC1(C(=O)NS(=O)(=O)c2ccccc2)CCN1C(=O)C1CCCCC1` (configuration not stated): the GFP+ MAC1+ double positive is 1.3% and the result was inactive.
On to `CCc1nc2c(OCC(=O)C(C)(C)C)cccn2c1N(C)C(=O)c1ccccc1F`, for which the GFP+ MAC1+ double positive worked out at 0.3% and the outcome was inactive.
Regarding `O=C(NC1CCCCC1)C(c1cc2ccccc2o1)n1c(=O)c(-c2ccco2)nc2ccccc21` (configuration not stated), the GFP+ MAC1+ double positive came to 5.6% and the compound was classed as inactive.
As to `CC(=O)Nc1cccc(Nc2ccc(C#N)cc2)c1`, the GFP+ MAC1+ double positive came out at 0.5% and the compound was called inactive.
For the compound `O=C1NC[C@H](CCCCN2C[C@H](Cc3ccc(O)cc3)N(CC3CCCCC3)C(=O)C2=O)N(CCc2ccccc2)C1=O`, the GFP+ MAC1+ double positive turned out to be 0.6% and the compound was called inactive.
As to `CC(C)C[C@H]1CNC(=S)N1C[C@H]1CCCN1C[C@H](Cc1ccc(O)cc1)N1C[C@H](Cc2ccc(O)cc2)N(CC2CCCCC2)C1=S`, the GFP+ MAC1+ double positive turned out to be 1.3% and the compound was classed as inactive.
Regarding `CN1OC[C@@H]2CN(S(=O)(=O)c3cccc4ccccc34)[C@H](c3ccc(N4CCCCC4)cc3)C[C@@H]21`, the GFP+ MAC1+ double positive worked out at 0.8% and the compound was called inactive.
Consider `COc1ccc(-c2nc3cnccn3c2NC2CCCCC2)cc1-c1cccc(Cl)c1`, for which the GFP+ MAC1+ double positive was 2.8% and 1.8%; the compound was classed as inactive.
For `CC(C)N(C(=O)[C@H]1C[C@H](CC(=O)NC(C)(C)C)C(=O)N2CCc3c([nH]c4ccc(Cl)cc34)[C@]12C)C(C)C`, the GFP+ MAC1+ double positive was 1.5% and the normalized GFP-positive differentiation is 8.17% (active).
Regarding `CCN1CCCC1CNC(=O)c1cc2c(=O)n(C)c3ccccc3c2n1C` (configuration not stated), the GFP+ MAC1+ double positive worked out at 0.5% and the outcome was inactive.
For `Cc1ccc(NC(=O)CCN2C(=O)c3ccccc3C2=O)cc1C`, in that order: 0.6% and “inactive”.
Regarding `COc1ccc(NC(=O)N(C)C[C@H]2Oc3ccc(NC(=O)C4CC4)cc3C(=O)N([C@H](C)CO)C[C@@H]2C)cc1`, the GFP+ MAC1+ double positive was 1.6% and the normalized GFP-positive differentiation was 10.4% (active).
Regarding `CC(=O)N1C[C@@H](CO)[C@@H](N(C)C(=O)c2ccco2)C[C@H]1c1ccccc1`, the GFP+ MAC1+ double positive was determined as 0.1% and the call was inactive.
In the case of `CC(C)OC(=O)c1ccc(NCc2cc(O)ccc2O)cc1Cl`, the GFP+ MAC1+ double positive was 7.3% and the normalized GFP-positive differentiation was 354% (active).
On to `Nc1ncnc2c1ncn2[C@@H]1O[C@H](C(=O)N2CCCN(Cc3ccccc3F)CC2)[C@@H](O)[C@H]1O`, for which the GFP+ MAC1+ double positive amounted to 1.3% and the outcome was inactive.
As to `O=C(N[C@@H](Cc1ccccc1)C(=O)OCc1ccccc1)c1nc[nH]c1C(=O)N[C@@H](Cc1ccccc1)C(=O)OCc1ccccc1`, the GFP+ MAC1+ double positive came to 0.2% and the call was inactive.
On the same counts, the results for `COc1ccc(N(CC(=O)N2CCCCCC2)S(=O)(=O)c2ccccc2)cc1` are 2.2% and “inactive”.
As for `Fc1ccc(-c2ccc(NCCN3CCOCC3)nn2)cc1`, the GFP+ MAC1+ double positive is 0.2% and the compound was classed as inactive.
On the same counts, the results for `O=C(NCc1ccccc1Cl)C1CCCN1S(=O)(=O)c1ccc(F)cc1` (configuration not stated) are 0.6% and “inactive”.
For the compound `Cc1ccc(S(=O)(=O)N2[C@@H](Cc3ccccc3)CO[C@H]2CC(=O)OCc2ccccc2)cc1`, the GFP+ MAC1+ double positive is 5.9% and the compound was called inactive.
Turning to `Cc1nccn1-c1ccc(NC(=O)[C@H]2O[C@@H](n3ccc(=O)[nH]c3=O)[C@H](O)[C@@H]2O)cc1`, the GFP+ MAC1+ double positive came to 1.7% and the call was inactive.
With `CCOc1ccc(C2C3=C(CCCC3=O)N(CC(=O)O)C3=C2C(=O)CCC3)cc1`, the GFP+ MAC1+ double positive is 0.6% and the compound was classed as inactive.
For the compound `CN(C)C1CN(Cc2cn(Cc3ccccc3)nn2)S(=O)(=O)C1` (configuration not stated), the GFP+ MAC1+ double positive came to 1.6% and the outcome was inactive.
As to `COc1ccc(-c2ccc(C(=O)NCCN3CCOCC3)c3occc23)c(C)c1`, the GFP+ MAC1+ double positive stood at 1% and the compound was classed as inactive.
Turning to `CC1CCN(C(=O)c2ccc(S(=O)(=O)Cc3cc(F)ccc3F)c([N+](=O)[O-])c2)CC1`, the GFP+ MAC1+ double positive amounted to 1% and the normalized GFP-positive differentiation is 43.9% (active).
For `O=C(C[n+]1ccc2c(c1)nnn2-c1ccccc1)c1ccc(Cl)cc1`, the GFP+ MAC1+ double positive was determined as 0.8% and the normalized GFP-positive differentiation is 63.4% (active).
In the case of `CC(=O)c1ccc(S(=O)(=O)N2CCN(c3nc4c(C)c(C)ccc4cc3C#N)CC2)cc1`, the GFP+ MAC1+ double positive is 0.3% and the compound was called inactive.
On to `Cc1ccc(CSCC(=O)N(C)CC(=O)Nc2cccc(F)c2)cc1`, for which the GFP+ MAC1+ double positive came out at 1.2% and the result was inactive.
For `Cc1ccc(-c2csc(NC(=O)C3=COCCO3)n2)cc1C`, in that order: 0% and “inactive”.
In the case of `CCc1c(C)sc(NC(=O)c2cccs2)c1C(N)=O`, the GFP+ MAC1+ double positive is 7.9% and the normalized GFP-positive differentiation is 14.1% (active).
Take `COc1ccc(-c2nc3cc(C)ccn3c2NC2CCCCC2)cc1SC1CCCCC1`: the GFP+ MAC1+ double positive was 2.4% and 7.4%; the normalized GFP-positive differentiation was 300% (active) and 217% (active).
Consider `COc1ccc(C2(O)C(=O)Nc3ccccc32)cc1` (configuration not stated), for which the GFP+ MAC1+ double positive came out at 0.4% and the outcome was inactive.
On to `COC(=O)[C@@]12C[C@@H](CC(=O)NCc3cccc(C(F)(F)F)c3)C(=O)N(Cc3ccco3)C1=CCC(C)(C)C2`, for which the GFP+ MAC1+ double positive is 3.5% and the compound was classed as inactive.
Take `CC(=O)N1Cc2cc(C(=O)NCc3cccc(F)c3)nc(-c3cccc(C4=CCCC4)c3)c2[C@H]1CCO`: the GFP+ MAC1+ double positive amounted to 0.3% and the compound was classed as inactive.
